This is a sample that favours compounds with a hit; in the whole collection about 3.6% have one here.
Mdm2 MdmX PPI = inhibitors of human Mdm2/MdmX interaction. O15151+Q00987. 3% of 330,000 active. SaOS-2 split-luciferase Mdm2/MdmX complementation, luminescence. inhibition, % at 8 µM;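 active means inhibition of at least 50% at 8 µM in the primary screen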
Target sequence (O15151 whole entry, looked up): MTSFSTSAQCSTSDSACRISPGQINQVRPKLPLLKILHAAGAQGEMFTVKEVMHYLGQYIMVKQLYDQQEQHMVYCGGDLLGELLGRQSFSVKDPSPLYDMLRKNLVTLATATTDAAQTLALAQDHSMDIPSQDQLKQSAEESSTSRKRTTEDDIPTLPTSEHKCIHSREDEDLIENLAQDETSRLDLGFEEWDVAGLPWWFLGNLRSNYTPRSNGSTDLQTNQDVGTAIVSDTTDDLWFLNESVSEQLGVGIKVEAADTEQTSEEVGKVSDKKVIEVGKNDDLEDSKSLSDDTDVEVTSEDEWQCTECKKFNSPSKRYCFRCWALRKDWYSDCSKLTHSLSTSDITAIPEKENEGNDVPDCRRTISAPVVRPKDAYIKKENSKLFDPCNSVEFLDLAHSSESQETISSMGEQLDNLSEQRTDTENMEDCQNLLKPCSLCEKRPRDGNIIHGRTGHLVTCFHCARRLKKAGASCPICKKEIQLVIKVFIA
Target sequence (Q00987 whole entry, looked up): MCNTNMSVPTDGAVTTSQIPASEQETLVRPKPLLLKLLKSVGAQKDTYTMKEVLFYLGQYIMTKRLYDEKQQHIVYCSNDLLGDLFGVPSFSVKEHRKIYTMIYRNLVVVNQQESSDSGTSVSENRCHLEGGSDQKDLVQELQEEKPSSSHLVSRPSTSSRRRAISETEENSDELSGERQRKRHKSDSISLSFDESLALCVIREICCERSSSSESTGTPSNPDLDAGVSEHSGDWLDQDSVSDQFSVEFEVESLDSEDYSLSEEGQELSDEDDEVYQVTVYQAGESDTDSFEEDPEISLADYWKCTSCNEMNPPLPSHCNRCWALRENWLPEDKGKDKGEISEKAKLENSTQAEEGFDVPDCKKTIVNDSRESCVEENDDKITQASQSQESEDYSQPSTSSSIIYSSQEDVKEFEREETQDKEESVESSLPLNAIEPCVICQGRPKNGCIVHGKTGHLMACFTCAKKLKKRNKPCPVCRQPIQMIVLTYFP
Peg3 prom inh = inhibitors of Peg3 promoter. HeLa PEG-Prom luciferase reporter, luminescence, overnight. inhibition, % at 20 µM. 1.7% of 360,000 active;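 active means inhibition of at least 50% at 20 µM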
LGR2 antag = inhibitors of bursicon-induced Drosophila LGR2 receptor cAMP signaling. AID 720647. 0.35% of 380,000 active. HEK293 LGR2, CRE-luciferase, bursicon-stimulated, 4 h. inhibition, % at 9.99 µM;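 active means drop in luminescence signal, shown as inhibition above about 50% in the replicate tests, limit read from the data, passing the limit was not always enough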;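 further: agonist challenge used bursicon conditioned medium at about half maximal strength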
HSP90 refold inh = inhibitors of HSP90 luciferase refolding in rabbit reticulocyte lysate; luciferase refolding luminescence, 3 h; inhibition, % at 5.6 µM; 0.91% of 290,000 active; AID 1789;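 active means inhibition above the screen-wide mean plus 3 SD, computed separately per campaign, cut at about 16% in these data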;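 further: inhibitors lower the luminescence because luciferase stays unfolded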
CF NFkB block = blocks PAF-induced NF-kB reporter in cystic fibrosis cells. 0.86% of 360,000 active. KKLEB NF-kB-GFP reporter, GFP fluorescence overnight. inhibition, % at 5 µM;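 active means at least 50% inhibition at 5 µM, scaled per plate between neutral and stimulator controls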;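 further: PAF is a Pseudomonas aeruginosa culture filtrate used as stimulus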
KKLEB cytotox = counter-screen for CF NF-kB inhibitors: cytotoxicity; KKLEB CF airway cells viability, ATPlite luminescence, overnight; hits give low values; cells stimulated with P. aeruginosa culture filtrate; activity change (cytotoxicity), % at 5 µM; 0.36% of 360,000 active;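 active means corrected activity change at or below -50% at 5 µM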
Mdm2-MdmX conf = confirmation of human Mdm2/MdmX interaction inhibitors; shares compounds with Mdm2 MdmX PPI; Mdm2-MdmX binding, luminescent assay; inhibition, % at 8 µM; 55% of 10,000 active; AID 489028; in the data active means inhibition above about 40%
Full FLuc ctr = counter-screen for Mdm2/MdmX inhibitors: full-length luciferase | shares compounds with Mdm2 MdmX PPI | SaOS-2 full-length luciferase counterscreen, luminescence | inhibition, % at 8 µM | 77% of 6,200 active | AID 504607;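 active means mean inhibition at 8 µM reaching about 37%, which flags the compound as non-specific, limit read from the data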;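 further: p53-null SaOS-2 cells with luciferase driven by a doxycycline-inducible promoter; compound on cells about two nights before reading with doxycycline added after day one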
Hits are given with their value; i = inactive; nt = not tested or not shown.

SMILES	Mdm2 MdmX PPI	Peg3 prom inh	LGR2 antag	HSP90 refold inh	CF NFkB block	KKLEB cytotox	Mdm2-MdmX conf	Full FLuc ctr
Cn1nc(C(F)(F)F)c(C#N)c1N1CCN(c2ccc(F)cc2)CC1	56	i	nt	i	i	i	i	nt
O=C(N=Nc1c(O)[nH]c2ccccc12)c1cc(NS(=O)(=O)c2cccs2)cc(NS(=O)(=O)c2cccs2)c1	77	i	i	i	i	i	i	80
C[C@@H]1CN([C@@H](C)CO)C(=O)c2cc(NS(=O)(=O)c3cn(C)cn3)ccc2O[C@@H]1CN(C)S(=O)(=O)c1cccs1	nt	nt	i	nt	nt	nt	nt	nt
Cc1cc(C)c2cc(C#N)c(SCC(=O)Nc3ccc4c(c3)OCO4)nc2c1	79.8	i	i	i	i	i	i	nt
O=C1C=C(Nc2ccc(O)cc2)C(=O)c2ccccc21	i	i	i	i	i	i	nt	nt
CCOc1ccc(CNC(=O)c2cc3oc4ccccc4c3n2C)cc1	85	i	nt	i	i	i	88	i
Cc1[nH]c2ccccc2c1/C=N/Nc1nc(Nc2ccccc2)nc(N2CCOCC2)n1	58.5	i	nt	i	i	i	i	nt
O=[N+]([O-])c1ccc(-c2ccc(/C=N/Nc3nc(N4CCCCC4)nc(N4CCCCC4)n3)o2)cc1	77.5	i	i	i	i	i	i	74.7
CC(=O)c1ccc(Nc2nc(C(N)Cc3ccc(N)cc3)cs2)cc1 (stereo not drawn)	nt	i	i	nt	i	i	nt	nt
CN(C)C(=O)C[C@H]1C[C@@H]2c3cc(NC(=O)Nc4ccccc4)ccc3O[C@@H]2[C@@H](CO)O1	nt	nt	i	nt	nt	nt	nt	nt
N#C/C(=C\c1cccc(O)c1)C(=O)N1CCCCC1	i	i	i	i	i	i	nt	nt
Cn1nnnc1Sc1ncnc2scc(-c3ccccc3)c12	78.3	i	i	i	i	i	i	nt
N#C/C(=C\C=C\c1ccccc1[N+](=O)[O-])C(=O)NCc1ccccc1	96.9	104.6	i	i	i	i	66.5	i
O=c1c2ccccc2oc2ccc(C#CC3(O)CCCCC3)cc12	59.1	i	74.9	nt	i	-57.3	51.0	172.9
Cc1cc(Br)c(OCc2ccc(C(=O)N/N=C/c3ccc[nH]3)cc2)c(Br)c1	97.7	99.6	i	nt	71.1	-84.7	94.4	i
O=C(C[C@@H]1C[C@H]2c3cc(NC(=O)CC4CC4)ccc3O[C@H]2[C@H](CO)O1)NCCc1ccccc1	nt	nt	i	nt	nt	nt	nt	nt
O=C(NCc1cc(C(F)(F)F)ccc1Cl)c1cccc2c1C(=O)c1ccc(-c3ccc(OC(F)(F)F)cc3)cc1S2(=O)=O	77	nt	nt	nt	nt	nt	i	nt
COc1cc(C(Nc2ccccn2)c2ccc3ccc(C)nc3c2O)cc(OC)c1O (stereo not drawn)	79	102	i	i	74	i	81	51
CCOC(=O)/C(=C\c1cccnc1)C(=O)c1cc(C(C)=O)c(Nc2ccccc2)s1	97	119	nt	i	95	i	99	52
Cc1c(CCOC(=O)c2ccccc2)sc[n+]1CC(=O)c1ccc(Br)cc1	i	i	i	i	i	i	nt	nt
CN(C)c1ccc2c(c1)[C@@H]1C[C@@H](CC(=O)NCCc3ccccc3)O[C@H](CO)[C@@H]1O2	nt	nt	i	nt	nt	nt	nt	nt
COc1ccc(C(=O)Nc2ccccc2-c2nnn(CC(=O)NCc3ccco3)n2)cc1	i	i	nt	i	i	i	nt	nt
CC(C)(C)C(=O)NC(=S)NNC(=O)c1ccc(-c2ccccc2)cc1	57.3	i	nt	i	55.7	i	45.6	i
C[C@H](CO)N1C[C@H](C)[C@H](CN(C)C(=O)Nc2cccc3ccccc23)Oc2ccc(NC(=O)CCCCCC(=O)Nc3ccccc3N)cc2CC1=O	nt	nt	i	nt	nt	nt	nt	nt
COc1cccc(/C=N/Nc2cc(N3CCOCC3)ncn2)c1O	73	i	i	i	i	i	61	63
COc1cc(C(=O)OCC(=O)c2cc(C)n(C)c2C)cc(NC(=O)c2ccco2)c1OC	74	i	nt	i	i	i	i	nt
CN(C)c1ncnc2c1ncn2C1OC(CO)C(O)C1O (stereo not drawn)	75.6	i	nt	i	i	i	42.8	i
CC[C@H](C)Cc1cn([C@@H](CCCCN)C(=O)NCCCCCCCCCCC(=O)N2CCNCC2)nn1	i	i	i	nt	i	i	nt	nt
COc1ccc(/C=C/c2ccc3cccc(O)c3n2)c(OC)c1OC	99.8	85.8	i	i	i	i	i	nt
